PubChem BioAssay (EPA / NIEHS)
Where “and” joins values, the source holds several entries; their conditions need not be identical. Equal entries are not always repeated. Records with an inconclusive call do not appear. More than one record can exist for a structure, and the calls need not agree. Calls of active or inactive are those of the source. How the source made its calls, unless noted: active means hit-call score of the fitted dose curve at least 0.9, where 1 is the maximum; inconclusive means response in the unintended direction; inactive means score below 0.9.

Columns and labels:
[1] = STM_H9_CystineISnorm_perc: Stemina devTOX quickPredict H9 human embryonic stem cell (hESC)-based Assay for Cystine (CYSS) Metabolite Biomarker, Normalized (AID 2283713; active means hit-call score of the fitted dose curve at least 0.9, where 1 is the maximum; inactive means score below 0.9)
In short: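 Undifferentiated H9 hESCs exposed 72 h, compound and media replaced every 24 h; final 24-h media analysed by UPLC-HRMS. Cystine normalized to C13 spike-in standard and median 0.1% DMSO control.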

[2] = Tanguay_ZF_120hpf_ActivityScore_legacy: (Legacy) Oregon State University Tanguay Lab 120 Hour Post-fertilization zebrafish Assay Score for Activity (AID 2283742);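 on AC50: dechorionated Tropical 5D wild-type zebrafish embryos held singly per well; static exposure from 6 hpf until 120 hpf at 28 °C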
In short: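 Embryos are staged, enzymatically dechorionated at 4 hpf, placed individually at 6 hpf, then held in test chemical (0.64% DMSO) at 28C until 120 hpf. Mortality and malformations are scored by brightfield, with non-mortality endpoints skipped for dead embryos.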

[3] = ACEA_AR_agonist_AUC_viability: ACEA Biosciences xCELLigence Real-Time Cell Analysis on Androgen Receptor Agonism for Viability (AID 2283775);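 on AC50: viability read 80 hours after compound addition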
In short: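 Real-time impedance tracking of 22Rv1 growth, readings every 5 min for 5 h then hourly; area-under-curve viability endpoint at 80 hours, relative to DMSO. Compounds at eight concentrations, 1:4 steps, top 100 uM, n = 2.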

[4] = ACEA_AR_antagonist_AUC_viability: ACEA Biosciences xCELLigence Real-Time Cell Analysis on Androgen Receptor Antagonism for Viability (AID 2283776);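 further: 22Rv1 human prostate cancer cells growing on impedance electrode plates; hits lower the growth signal relative to DMSO meaning cytotoxicity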
In short: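 Real-time electrical impedance tracks 22Rv1 proliferation after continuous compound exposure (top 100 uM final, 1:4 steps, 8 concentrations). The 80 h area-under-curve serves as the cytotoxicity readout relative to DMSO.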

[5] = STM_H9_OrnCyssISnorm_ratio: Stemina devTOX quickPredict H9 human embryonic stem cell (hESC)-based Assay for Ornithine (ORN):Cystine (CYSS) Ratio (AID 2283714)
In short: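 Steps: H9 hESCs in pluripotent state dosed 72h, medium plus compound renewed every 24h; conditioned medium from the final 24h deproteinized in 40% acetonitrile; ORN and CYSS quantified by UPLC-HRMS with C13 spike-ins; ratio relative to vehicle.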

[6] = ArunA_CellTiter_hNP: Viability Assessment in the ArunA Biomedical's Oris Neural Crest (hNC) Cell Migration Assay (AID 2283753)
In short: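 H9-derived hNP1 neuroprogenitors, 60,000/well on Matrigel, cultured 16 h, then 72 h chemical exposure in test medium. Cell titer via CellTiter Aqueous One; positive-direction fit vs DMSO.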

[7] = ArunA_Migration_hNP: ArunA Biomedical's Oris Neuroprogenitor (hNP) Cell Migration Assay (AID 2283754)
In short: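 Human H9-derived hNP1 neuroprogenitors on Matrigel with LIF/bFGF, plated around seeding stoppers for 16 h at 37C; stoppers removed at start of 72 h chemical exposure. Calcein-AM staining, fluorescence 494/517 nm in detection zone; loss-of-signal vs DMSO; cytochalasin D control.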

[8] = ArunA_Migration_hNC: ArunA Biomedical's Oris Neural Crest (hNC) Cell Migration Assay (AID 2283755)
In short: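 Human H9-derived neural crest stem cells, 60,000/well on Matrigel, 16 h at 37C, then 72 h chemical exposure after seeding-stopper removal. Migration into detection zone read as calcein-AM fluorescence (ex494/em517), relative to DMSO.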

[9] = ArunA_NOG_NucleusCount: ArunA Biomedical's Neurite Outgrowth (NOG) Assay for Nucleus Count (AID 2283756)
In short: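 Human H9-derived differentiated neurons were exposed for 48 h right after seeding. Hoechst-stained nuclei gated by size and intensity were counted by automated high-content imaging as viable neurons. Loss of signal vs DMSO.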

[10] = ArunA_NOG_NeuriteLength: ArunA Biomedical's Neurite Outgrowth (NOG) Assay for Neurite Length (AID 2283757)
In short: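 Differentiated human H9-derived neurons were exposed for 48 h from seeding, then stained with Hoechst and βIII-tubulin. Automated high-content imaging gave total neurite length per valid neuron, counting processes >10 um. Loss of signal was scored versus DMSO.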

[11] = ArunA_NOG_NeuritesPerNeuron: ArunA Biomedical's Neurite Outgrowth (NOG) Assay for Neurites Per Neuron (AID 2283758)
In short: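 Differentiated human H9-derived neurons exposed to chemicals for 48 h from seeding, then stained with Hoechst and βIII-tubulin/DyLight 488. Automated imaging counted neurites (processes >10 um) per valid neuron; loss of signal versus DMSO scored.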

[12] = ArunA_NOG_BranchPointsPerNeurite: ArunA Biomedical's Neurite Outgrowth (NOG) Assay for Branch Points Per Neurite (AID 2283759)
In short: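 Automated image analysis traced neurites (processes >10 um) from valid cell bodies after Hoechst and βIII-tubulin staining. hNN cells from H9 embryonic stem cells, 48 h exposure. Fitted bidirectionally against DMSO.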

[13] = CEETOX_H295R_MTT_cell_viability: Viability Assessment in the CeeTox HT-H295R MTT Assay (AID 2283718; active means hit-call score of the fitted dose curve at least 0.9, where 1 is the maximum; inactive means score below 0.9;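 on AC50: curve fitted both ways so AC50 may mark viability loss or gain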)
In short: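 MTT reduction (0.5 mg/ml, 4 h at 37 C; absorbance at 570 and 650 nm) gave viability as background-corrected percent change versus controls. H295R cells had 48 h forskolin (10 uM) prestimulation, then 48 h chemical exposure at 0.1% DMSO.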

[14] = system: zebrafish Androgen Receptor (AR), gene 100005148; experiment: ATG_zfAR_XSP1: Attagene TRANS-FACTORIAL Multi-Species (XSP1) HepG2 Assay for zebrafish Androgen Receptor (AR) (AID 2283771)
In short: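 HepG2 cells were transiently transfected with a zebrafish AR-GAL4 reporter system and partially stimulated with 3 nM 6-alpha-fluorotestosterone. Reporter mRNA was measured after 24 h dosing by RT-PCR with capillary electrophoresis, and gain-of-signal was fitted relative to DMSO.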

[15] = molecular target: zebrafish Estrogen Receptor (ESR1), esr1 (gene 259252) (UniProt P57717); experiment: ATG_zfER1_XSP1: Attagene TRANS-FACTORIAL Multi-Species (XSP1) HepG2 Assay for zebrafish Estrogen Receptor (ESR1) (AID 2283772)
Chain of zebrafish Estrogen Receptor (ESR1), esr1 (gene 259252) (P57717 whole entry, looked up, the tested form may be a part): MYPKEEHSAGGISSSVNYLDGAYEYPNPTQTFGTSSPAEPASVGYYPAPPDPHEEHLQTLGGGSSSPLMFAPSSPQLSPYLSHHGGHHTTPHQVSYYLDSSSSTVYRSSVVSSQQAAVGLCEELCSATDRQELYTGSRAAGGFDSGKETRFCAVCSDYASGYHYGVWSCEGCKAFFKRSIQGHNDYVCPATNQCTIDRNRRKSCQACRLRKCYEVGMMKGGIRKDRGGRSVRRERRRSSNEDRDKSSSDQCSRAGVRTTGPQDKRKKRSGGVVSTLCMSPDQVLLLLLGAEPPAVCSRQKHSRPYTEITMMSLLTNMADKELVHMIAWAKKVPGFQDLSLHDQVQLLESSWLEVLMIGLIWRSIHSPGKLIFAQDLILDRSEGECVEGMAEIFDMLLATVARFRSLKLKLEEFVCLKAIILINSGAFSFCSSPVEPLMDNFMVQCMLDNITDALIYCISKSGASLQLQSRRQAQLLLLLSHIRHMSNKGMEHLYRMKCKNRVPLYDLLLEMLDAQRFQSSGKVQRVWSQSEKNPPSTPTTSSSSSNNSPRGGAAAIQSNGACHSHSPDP
In short: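 Trans-activation readout: transfected zebrafish ER-Gal4 drives a UAS reporter in human HepG2 liver cells. After 24 h compound exposure (medium containing 3 nM 6-alpha-fluorotestosterone), induced reporter transcripts were quantified by RT-PCR with capillary electrophoresis, relative to DMSO.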

[16] = system: zebrafish Estrogen Receptor (ESR2B), gene 317733; experiment: ATG_zfER2b_XSP1: Attagene TRANS-FACTORIAL Multi-Species (XSP1) HepG2 Assay for zebrafish Estrogen Receptor (ESR2B) (AID 2283773)
In short: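 Gain-of-signal endpoint relative to DMSO: reporter transcript levels quantified by RT-PCR and capillary electrophoresis after 24 h compound exposure of HepG2 cells expressing a zebrafish ER2b-Gal4 chimera.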

[17] = system: frog Estrogen Receptor (ESR2), gene 100174814; experiment: ATG_frER2_XSP1: Attagene TRANS-FACTORIAL Multi-Species (XSP1) HepG2 Assay for frog Estrogen Receptor (ESR2) (AID 2283774)
In short: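 Transactivation of an exogenous receptor-Gal4 fusion is tracked in transfected HepG2 cells via induced reporter transcript levels. After 24 h treatment, RT-PCR with capillary electrophoresis quantifies signal gain over DMSO.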

[18] = ArunA_CellTiter_hNC: Viability Assessment in the ArunA Biomedical's Oris Neural Crest (hNC) Cell Migration Assay (AID 2283752)
In short: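 Human H9-derived neural crest cells plated on Matrigel (60,000/well) with LIF and bFGF, incubated 16 h, then exposed 72 h to chemical in test medium. Viability measured with CellTiter Aqueous One reagent; loss of signal versus DMSO.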

[19] = molecular target: Luciferin 4-monooxygenase (Photinus pyralis) (UniProt P08659); experiment: CCTE_Simmons_QuantiLum_inhib_2: CCTE's Firefly Luciferase Inhibition Assay, Simmons Lab (AID 2283767)
Chain of Luciferin 4-monooxygenase (Photinus pyralis) (P08659 whole entry, looked up): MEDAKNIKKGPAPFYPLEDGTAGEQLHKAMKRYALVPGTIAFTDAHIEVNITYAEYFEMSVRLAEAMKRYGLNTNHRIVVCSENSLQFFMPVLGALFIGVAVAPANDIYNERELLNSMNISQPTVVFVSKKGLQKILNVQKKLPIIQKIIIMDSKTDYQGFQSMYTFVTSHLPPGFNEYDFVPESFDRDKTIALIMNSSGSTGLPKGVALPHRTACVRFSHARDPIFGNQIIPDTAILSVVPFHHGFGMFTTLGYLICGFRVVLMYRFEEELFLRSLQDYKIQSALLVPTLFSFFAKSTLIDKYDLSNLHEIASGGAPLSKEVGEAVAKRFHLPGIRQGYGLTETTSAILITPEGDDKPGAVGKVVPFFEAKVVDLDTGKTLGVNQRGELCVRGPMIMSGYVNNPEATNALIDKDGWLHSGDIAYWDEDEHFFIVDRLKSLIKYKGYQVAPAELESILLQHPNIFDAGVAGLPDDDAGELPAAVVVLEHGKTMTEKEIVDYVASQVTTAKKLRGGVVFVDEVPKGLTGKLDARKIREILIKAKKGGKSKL
In short: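 Cell-free recombinant firefly luciferase (5 ng/well) in 200mM potassium phosphate with 1 mg/ml BSA, 30 min at 37C with 8 concentrations from 5 nM to 87.5 uM [final], 0.5% DMSO. Luminescence read after D-luciferin (150uM)/dATP (147uM) reagent injection, pH 7.8; triplicates.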

[20] = system: Thyroperoxidase (TPO), gene 445522; experiment: CCTE_Simmons_GUA_TPO: CCTE's Guaiacol Assay for Thyroperoxidase (TPO) Inhibition, Simmons Lab (AID 2283750)
In short: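 Porcine thyroid microsomes (25 ug) in 200mM potassium phosphate, preincubated 30 s at 37C with compound (8 concentrations, 5 nM–87.5 uM) and 35mM guaiacol; 1mM H2O2 starts reaction. Absorbance change at 450nm over first 80 s; loss of signal versus DMSO, three replicates.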

Measured: AC50

CCCCCCCCCCCCCCCCO
inactive: [1] | [2] | [3] | [4]

CC(=O)CC(c1ccccc1)c1c(O)c2ccccc2oc1=O (configuration not stated)
inactive: [1] | [2] | [3] | [4]

CCc1nc(N)nc(N)c1-c1ccc(Cl)cc1
active: [1] 30.6 µM | [5] 31.1 µM | [3] 50 µM | [4] 50 µM
inactive: [2]

N[C@@H](Cc1c[nH]c2ccccc12)C(=O)O
inactive: [1] | [2] | [3]
active: [4] 9.92 µM

CN(C)CCCN1c2ccccc2Sc2ccc(Cl)cc21
active: [1] 0.751 µM | [5] 0.897 µM | [2] 33.7 µM | [3] 22.2 µM

CCCCC(CC)COP(=O)(OCC(CC)CCCC)OCC(CC)CCCC (configuration not stated)
active: [3] 17.6 µM | [4] 16.8 µM
inactive: [1] | [5] | [2] | [6] | [7] | [8] | [9] | [10] | [11] | [12]

CCc1cc(C2=C(C(=O)O)N(c3ccccc3C(F)(F)F)S(=O)(=O)c3ccccc32)cc2c1OCO2
active: [4] 25 µM
inactive: [1] | [5] | [2] | [3]

CCN(CC)CCOc1ccc(C(=C(Cl)c2ccccc2)c2ccccc2)cc1
inactive: [13] | [14] | [15] | [16] | [17]
active: [1] 1.17 µM | [5] 2.53 µM | [2] 37.8 µM | [3] 13.1 µM | [4] 12.4 µM

Nc1nc(Cl)nc2c1ncn2[C@H]1C[C@H](O)[C@@H](CO)O1
inactive: [2] | [18]
active: [1] 0.348 µM | [5] 0.621 µM | [13] 0.109 µM | [18] 0.354 µM | [6] 0.345 µM | [7] 289 nM and 52.1 nM | [8] 120 nM and 32 nM | [9] 1.81 µM | [10] 1.74 µM | [11] 1.58 µM | [12] 3.41 µM | [3] 1.98 µM | [4] 1.45 µM

Oc1ccc(O)cc1
inactive: [13] | [19]
active: [2] 2.69 µM | [4] 50 µM

NCCOCCOCCN
inactive: [2] | [3] | [4]

S=c1[nH]c2ccccc2s1
inactive: [13] | [19] | [4]

COC(=O)[C@H]1[C@H]2C[C@@H]3c4[nH]c5cc(OC)ccc5c4CCN3C[C@H]2C[C@@H](OC(=O)c2cc(OC)c(OC)c(OC)c2)[C@@H]1OC
inactive: [2] | [7] | [9] | [10] | [11] | [12] | [19]
active: [6] 81.8 µM | [8] 50 µM | [3] 42.2 µM | [4] 33 µM

CC(=O)O
inactive: [2] | [3] | [4]

Cc1occc(=O)c1O
inactive: [2] | [19] | [4]

OCC(O)CO
inactive: [2]

O=C1O[C@H]([C@H](O)CO)C(O)=C1O
inactive: [2] | [19] | [3]

CC(C)NCC(O)c1ccc(O)c(O)c1 (configuration not stated)
active: [20] 7.79 µM
inactive: [2] | [19]

CCCCCCCCCCCCCCOS(=O)(=O)O
inactive: [19]
active: [2] 32.8 µM | [3] 68 µM | [4] 42.3 µM

C=CCCCCCCCCCCCC
inactive: [2] | [3] | [4]

CC1=C(C)S(=O)(=O)CCS1(=O)=O
active: [3] 82.6 µM | [4] 88.8 µM
inactive: [13] | [2]

C/C=C/C=C/C(=O)O
inactive: [2] | [19] | [4]

CS(=O)(=O)c1ccc([C@@H](C[C@H]2CCC(=O)C2)C(=O)Nc2cnccn2)cc1Cl
inactive: [2]

CN(C)C(=O)NC1(c2ccccc2)CCN(CCC[C@]2(c3ccc(Cl)c(Cl)c3)CCCN(C(=O)c3ccccc3)C2)CC1
active: [3] 16.2 µM | [4] 16.7 µM
inactive: [13] | [2]

C=CCc1ccc(OC)c(OC)c1
inactive: [2]
active: [13] 0.102 µM

Cc1c(C)c2c(c(C)c1O)CCC(C)(COc1ccc(CC3SC(=O)NC3=O)cc1)O2 (configuration not stated)
active: [13] 0.0321 µM | [3] 50 µM | [4] 50 µM
inactive: [2] | [19]

Cc1cc(SC2=C(O)C[C@@](CCc3ccc(N)cc3)(C(C)C)OC2=O)c(C(C)(C)C)cc1CO
inactive: [2] | [19]
active: [3] 50 µM | [4] 61.8 µM
